# In the supplement of paper PMC11732987, “Enantioselective OTUD7B fragment discovery through chemoproteomics screening and high-throughput optimisation” (Communications Chemistry, 2025):
# Unmarked numbers belong to inactive results.
# Legend:
# Assay in all cases: log2 ratio of Biotin-Ahx-Ub-VS probe labelling (fragment/DMSO); higher = less target engagement (more negative = stronger competition), active = hit call of the paper (q ≤ 0.05, log2 ratio ≤ -1)
# Settings in all cases: compound concentration: 200 uM; treatment time: 3 h
# USP19 = biological target: T1, USP19 (UniProt O94966)
# T1 sequence (whole entry): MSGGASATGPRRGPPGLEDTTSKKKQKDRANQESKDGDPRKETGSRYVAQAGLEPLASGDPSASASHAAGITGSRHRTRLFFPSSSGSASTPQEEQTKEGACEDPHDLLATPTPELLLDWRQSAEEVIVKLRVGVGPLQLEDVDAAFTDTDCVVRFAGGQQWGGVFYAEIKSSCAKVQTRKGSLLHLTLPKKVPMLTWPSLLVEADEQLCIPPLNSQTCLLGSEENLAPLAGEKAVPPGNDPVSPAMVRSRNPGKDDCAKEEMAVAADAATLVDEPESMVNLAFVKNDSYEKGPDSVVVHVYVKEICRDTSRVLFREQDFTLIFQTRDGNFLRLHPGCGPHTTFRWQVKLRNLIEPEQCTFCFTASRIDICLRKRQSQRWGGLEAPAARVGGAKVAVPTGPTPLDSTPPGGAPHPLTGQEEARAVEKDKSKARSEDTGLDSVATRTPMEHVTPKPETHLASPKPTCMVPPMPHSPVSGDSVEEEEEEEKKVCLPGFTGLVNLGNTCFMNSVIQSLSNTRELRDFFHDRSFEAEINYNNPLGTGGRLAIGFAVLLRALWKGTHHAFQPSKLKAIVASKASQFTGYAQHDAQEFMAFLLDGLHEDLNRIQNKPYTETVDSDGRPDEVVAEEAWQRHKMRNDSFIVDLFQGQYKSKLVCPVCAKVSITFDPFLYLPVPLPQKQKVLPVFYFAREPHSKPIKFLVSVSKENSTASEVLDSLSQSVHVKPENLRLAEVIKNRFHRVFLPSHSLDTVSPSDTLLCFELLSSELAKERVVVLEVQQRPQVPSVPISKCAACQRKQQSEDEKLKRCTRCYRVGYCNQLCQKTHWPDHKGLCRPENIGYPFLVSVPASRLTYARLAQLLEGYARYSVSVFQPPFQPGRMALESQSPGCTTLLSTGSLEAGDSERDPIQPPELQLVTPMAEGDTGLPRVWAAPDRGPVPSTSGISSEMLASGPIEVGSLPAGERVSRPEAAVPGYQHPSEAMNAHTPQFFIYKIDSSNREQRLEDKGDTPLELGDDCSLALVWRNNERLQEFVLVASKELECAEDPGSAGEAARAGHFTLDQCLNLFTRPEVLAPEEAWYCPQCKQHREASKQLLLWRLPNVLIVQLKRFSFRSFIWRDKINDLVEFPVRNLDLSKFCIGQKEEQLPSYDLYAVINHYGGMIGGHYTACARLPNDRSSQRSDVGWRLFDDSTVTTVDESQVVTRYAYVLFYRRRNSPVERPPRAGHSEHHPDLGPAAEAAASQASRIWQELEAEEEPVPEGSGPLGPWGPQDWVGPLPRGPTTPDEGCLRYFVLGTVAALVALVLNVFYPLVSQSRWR
# In short: (§1)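 In triplicate, 495 µg of HEK293T lysate per sample was incubated with fragment at 200 µM or vehicle for 3 h. Biotin-Ahx-Ub-VS was then added to 0.5 µM final for 1 h, and labelled DUBs were captured with NeutrAvidin, digested with LysC and trypsin, and measured by diaPASEF LC-MS/MS. Data are average log2 fragment/vehicle ratios by unpaired t-test from global-median-normalised Spectronaut label-free quantities, restricted to proteins with ≥2 unique peptides.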
# USP22 = biological target: T2, USP22 (UniProt Q9UPT9)
# T2 sequence (whole entry): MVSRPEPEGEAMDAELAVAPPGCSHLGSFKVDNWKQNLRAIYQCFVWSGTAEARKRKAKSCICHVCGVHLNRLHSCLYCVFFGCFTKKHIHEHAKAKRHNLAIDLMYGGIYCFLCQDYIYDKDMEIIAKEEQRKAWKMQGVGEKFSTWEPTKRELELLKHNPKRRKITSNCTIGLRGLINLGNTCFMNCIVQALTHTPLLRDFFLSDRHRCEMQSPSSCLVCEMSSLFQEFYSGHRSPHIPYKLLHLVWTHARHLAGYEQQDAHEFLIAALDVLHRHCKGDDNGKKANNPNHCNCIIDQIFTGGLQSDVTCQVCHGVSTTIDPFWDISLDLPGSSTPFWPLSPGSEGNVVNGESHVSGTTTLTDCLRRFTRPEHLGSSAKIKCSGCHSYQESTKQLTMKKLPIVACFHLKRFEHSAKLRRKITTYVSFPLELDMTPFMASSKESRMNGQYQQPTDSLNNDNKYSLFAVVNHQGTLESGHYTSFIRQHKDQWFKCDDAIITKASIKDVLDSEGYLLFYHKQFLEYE
# In short: as §1
# USP24 = USP24 (UniProt Q9UPU5)
# Chain of USP24 (Q9UPU5 whole entry): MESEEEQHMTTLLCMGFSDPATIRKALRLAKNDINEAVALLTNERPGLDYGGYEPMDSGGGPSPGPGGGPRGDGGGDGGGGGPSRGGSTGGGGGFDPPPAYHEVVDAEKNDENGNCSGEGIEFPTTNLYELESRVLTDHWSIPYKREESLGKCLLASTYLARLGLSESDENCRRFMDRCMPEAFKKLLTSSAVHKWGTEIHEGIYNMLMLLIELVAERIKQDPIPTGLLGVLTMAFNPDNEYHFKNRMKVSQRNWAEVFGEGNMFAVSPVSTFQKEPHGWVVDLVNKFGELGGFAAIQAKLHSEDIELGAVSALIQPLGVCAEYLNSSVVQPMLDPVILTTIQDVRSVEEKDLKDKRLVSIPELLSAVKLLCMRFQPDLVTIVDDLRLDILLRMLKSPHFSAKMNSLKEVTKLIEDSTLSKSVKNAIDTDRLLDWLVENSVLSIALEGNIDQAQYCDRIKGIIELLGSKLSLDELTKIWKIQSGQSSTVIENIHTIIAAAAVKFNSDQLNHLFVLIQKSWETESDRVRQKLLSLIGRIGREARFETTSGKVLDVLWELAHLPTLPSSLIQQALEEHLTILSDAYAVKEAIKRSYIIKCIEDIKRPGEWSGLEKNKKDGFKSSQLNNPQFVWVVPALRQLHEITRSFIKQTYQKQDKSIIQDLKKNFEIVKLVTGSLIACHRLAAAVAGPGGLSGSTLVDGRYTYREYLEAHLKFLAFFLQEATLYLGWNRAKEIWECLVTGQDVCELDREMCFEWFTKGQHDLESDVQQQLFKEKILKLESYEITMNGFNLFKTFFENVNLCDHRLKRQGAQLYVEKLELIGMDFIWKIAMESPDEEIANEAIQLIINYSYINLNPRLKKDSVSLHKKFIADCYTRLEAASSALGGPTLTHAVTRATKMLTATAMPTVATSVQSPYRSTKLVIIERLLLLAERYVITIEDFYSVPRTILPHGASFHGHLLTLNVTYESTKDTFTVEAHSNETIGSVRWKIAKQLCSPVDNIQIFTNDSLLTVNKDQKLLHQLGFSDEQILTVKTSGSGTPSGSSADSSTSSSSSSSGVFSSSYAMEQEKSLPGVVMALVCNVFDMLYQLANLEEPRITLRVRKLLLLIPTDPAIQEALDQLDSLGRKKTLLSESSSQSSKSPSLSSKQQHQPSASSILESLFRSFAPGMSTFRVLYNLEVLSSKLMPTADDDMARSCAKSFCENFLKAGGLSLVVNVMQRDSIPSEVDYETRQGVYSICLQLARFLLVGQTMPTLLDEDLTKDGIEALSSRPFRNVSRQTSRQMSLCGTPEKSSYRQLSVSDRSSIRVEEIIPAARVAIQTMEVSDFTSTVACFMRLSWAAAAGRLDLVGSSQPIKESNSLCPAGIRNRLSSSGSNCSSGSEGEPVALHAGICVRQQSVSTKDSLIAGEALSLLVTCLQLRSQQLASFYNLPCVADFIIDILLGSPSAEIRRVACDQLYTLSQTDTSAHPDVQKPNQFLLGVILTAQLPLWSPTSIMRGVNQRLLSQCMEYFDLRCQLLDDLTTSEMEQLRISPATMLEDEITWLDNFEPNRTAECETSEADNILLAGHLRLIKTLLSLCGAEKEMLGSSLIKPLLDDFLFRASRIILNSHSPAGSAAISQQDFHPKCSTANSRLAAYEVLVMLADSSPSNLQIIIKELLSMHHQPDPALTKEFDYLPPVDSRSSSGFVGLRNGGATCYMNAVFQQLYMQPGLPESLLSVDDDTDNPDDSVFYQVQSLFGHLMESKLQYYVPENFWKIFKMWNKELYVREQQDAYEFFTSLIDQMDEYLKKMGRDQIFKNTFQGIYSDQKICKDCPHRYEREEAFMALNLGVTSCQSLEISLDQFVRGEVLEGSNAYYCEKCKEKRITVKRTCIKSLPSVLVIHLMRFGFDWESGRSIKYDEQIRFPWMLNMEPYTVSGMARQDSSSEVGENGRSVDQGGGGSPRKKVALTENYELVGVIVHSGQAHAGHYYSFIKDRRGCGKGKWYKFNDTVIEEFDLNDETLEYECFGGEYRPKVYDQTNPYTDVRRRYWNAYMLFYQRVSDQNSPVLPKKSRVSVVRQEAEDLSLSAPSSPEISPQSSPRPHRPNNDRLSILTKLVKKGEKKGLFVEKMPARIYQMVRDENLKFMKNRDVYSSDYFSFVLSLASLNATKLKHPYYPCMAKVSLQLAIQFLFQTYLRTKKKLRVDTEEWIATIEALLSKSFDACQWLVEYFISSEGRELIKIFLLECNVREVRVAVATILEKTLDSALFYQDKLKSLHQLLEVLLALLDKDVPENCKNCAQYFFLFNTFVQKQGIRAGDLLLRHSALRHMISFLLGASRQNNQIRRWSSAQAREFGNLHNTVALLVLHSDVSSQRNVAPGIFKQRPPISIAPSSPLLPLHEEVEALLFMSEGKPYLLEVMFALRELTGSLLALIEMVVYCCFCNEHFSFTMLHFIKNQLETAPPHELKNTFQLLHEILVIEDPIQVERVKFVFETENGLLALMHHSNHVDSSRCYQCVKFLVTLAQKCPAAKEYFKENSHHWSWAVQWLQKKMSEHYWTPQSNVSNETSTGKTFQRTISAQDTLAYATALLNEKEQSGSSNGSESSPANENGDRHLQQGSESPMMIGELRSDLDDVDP
# In short: as §1
# USP25 = biological target: T3, USP25 (UniProt Q9UHP3)
# T3 sequence (whole entry): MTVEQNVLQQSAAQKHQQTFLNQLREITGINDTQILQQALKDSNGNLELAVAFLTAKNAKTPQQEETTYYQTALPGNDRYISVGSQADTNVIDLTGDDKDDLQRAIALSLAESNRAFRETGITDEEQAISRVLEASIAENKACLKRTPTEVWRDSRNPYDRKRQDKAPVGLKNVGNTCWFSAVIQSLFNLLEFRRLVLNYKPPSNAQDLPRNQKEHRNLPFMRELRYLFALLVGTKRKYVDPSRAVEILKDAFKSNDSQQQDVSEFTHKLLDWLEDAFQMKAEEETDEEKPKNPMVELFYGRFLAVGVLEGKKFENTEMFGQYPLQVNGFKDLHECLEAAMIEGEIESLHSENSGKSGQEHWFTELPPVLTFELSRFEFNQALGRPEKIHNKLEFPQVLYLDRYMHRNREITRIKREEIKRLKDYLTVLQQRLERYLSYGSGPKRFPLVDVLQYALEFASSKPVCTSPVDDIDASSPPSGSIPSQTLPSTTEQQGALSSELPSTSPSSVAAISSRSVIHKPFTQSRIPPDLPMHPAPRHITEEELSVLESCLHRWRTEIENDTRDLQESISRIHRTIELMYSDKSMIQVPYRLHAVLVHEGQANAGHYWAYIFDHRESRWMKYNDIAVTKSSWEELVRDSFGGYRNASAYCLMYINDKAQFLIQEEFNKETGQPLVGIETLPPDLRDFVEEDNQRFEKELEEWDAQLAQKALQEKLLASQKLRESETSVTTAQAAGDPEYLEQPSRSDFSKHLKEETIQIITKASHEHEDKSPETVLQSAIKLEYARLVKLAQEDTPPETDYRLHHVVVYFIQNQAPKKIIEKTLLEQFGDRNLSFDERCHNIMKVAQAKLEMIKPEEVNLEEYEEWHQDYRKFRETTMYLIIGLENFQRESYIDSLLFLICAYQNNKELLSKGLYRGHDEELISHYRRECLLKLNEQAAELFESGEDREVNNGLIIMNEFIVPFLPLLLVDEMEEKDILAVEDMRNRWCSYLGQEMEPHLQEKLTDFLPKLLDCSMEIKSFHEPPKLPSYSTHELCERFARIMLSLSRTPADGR
# In short: as §1
# USP28 = biological target: T4, USP28 (UniProt Q96RU2)
# T4 sequence (whole entry): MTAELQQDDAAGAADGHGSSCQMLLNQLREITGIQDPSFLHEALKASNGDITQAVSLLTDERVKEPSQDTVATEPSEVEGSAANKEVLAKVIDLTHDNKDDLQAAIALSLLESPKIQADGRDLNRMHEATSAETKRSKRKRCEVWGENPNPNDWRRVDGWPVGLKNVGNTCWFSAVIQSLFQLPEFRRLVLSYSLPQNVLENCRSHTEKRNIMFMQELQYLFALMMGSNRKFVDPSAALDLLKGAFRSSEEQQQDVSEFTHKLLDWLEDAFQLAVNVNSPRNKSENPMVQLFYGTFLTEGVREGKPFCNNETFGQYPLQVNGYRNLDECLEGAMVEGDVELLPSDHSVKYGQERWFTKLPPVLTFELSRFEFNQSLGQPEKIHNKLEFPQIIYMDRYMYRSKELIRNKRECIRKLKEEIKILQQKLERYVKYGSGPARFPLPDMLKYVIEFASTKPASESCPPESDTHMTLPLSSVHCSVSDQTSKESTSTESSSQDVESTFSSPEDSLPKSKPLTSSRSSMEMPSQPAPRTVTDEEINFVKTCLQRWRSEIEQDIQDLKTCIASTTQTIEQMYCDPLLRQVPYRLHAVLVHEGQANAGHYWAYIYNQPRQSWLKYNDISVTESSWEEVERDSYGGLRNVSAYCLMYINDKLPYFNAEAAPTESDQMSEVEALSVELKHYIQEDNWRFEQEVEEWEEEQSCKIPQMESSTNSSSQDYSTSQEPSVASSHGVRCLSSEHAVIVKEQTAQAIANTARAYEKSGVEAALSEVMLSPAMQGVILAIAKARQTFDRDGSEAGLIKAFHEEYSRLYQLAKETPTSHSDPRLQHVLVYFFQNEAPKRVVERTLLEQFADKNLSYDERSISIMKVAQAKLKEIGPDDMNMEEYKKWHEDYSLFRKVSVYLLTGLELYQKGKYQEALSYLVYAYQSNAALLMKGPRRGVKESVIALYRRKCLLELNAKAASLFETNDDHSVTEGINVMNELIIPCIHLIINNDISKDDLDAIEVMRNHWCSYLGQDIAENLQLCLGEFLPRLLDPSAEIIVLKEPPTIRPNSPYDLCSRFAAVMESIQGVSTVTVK
# In short: as §1
smiles,measurement,setting,value
O=C(CCl)N1CCOC(CCc2ccccc2)C1 (stereo not given),log2 ratio of Biotin-Ahx-Ub-VS probe labelling,USP19,-0.687
same,log2 ratio of Biotin-Ahx-Ub-VS probe labelling,USP22,-0.0816
same,log2 ratio of Biotin-Ahx-Ub-VS probe labelling,USP24,-1.37 (active)
same,log2 ratio of Biotin-Ahx-Ub-VS probe labelling,USP25,-0.497
same,log2 ratio of Biotin-Ahx-Ub-VS probe labelling,USP28,-0.802
